Structures are written as SMILES. Where “and” joins values, the source holds several entries; their conditions need not be identical. Identical values can stand only once. Unmarked numbers belong to inactive results. Records with an inconclusive call do not appear. Calls of active or inactive are those of the source. Unless noted, the call rests on the fitted dose curve; in most records, active means well fitted curve in the direction sought with a large enough effect in the repeat runs; inconclusive means weak or mixed curves; inactive means no such curve, though single readings can be large; an effect the other way counts as inactive or inconclusive.

Assay [1] can be described thus: qHTS assay for small molecules that induce genotoxicity in human embryonic kidney cells expressing luciferase-tagged ATAD5 (AID 651632). Further: nearly all actives have a fitted effect of over 15% in size. Further: potency means the concentration at half of the fitted maximal effect. Summed up: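 Luminescence read-out: after 16 hr compound exposure at 37C, ATAD5-luciferase HEK293T cells received Amplite, 30 min RT, then CCD imaging. A rise in signal marks genotoxic stress.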
Assay [2] is described as follows: qHTS assay for small molecule agonists of the p53 signaling pathway - cell viability (AID 651633; calls by dose curve; further: nearly all actives have a fitted effect of over 30% in size; further: potency means the concentration at half of the fitted maximal effect). Summed up:
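p53RE-bla cells, seeded at 4,000 per well and rested 5 h at 37 C/5% CO2, received compounds in DMSO for 16 h at 37 C. CellTiter-Glo was then added, and luminescence was read after 30 min at room temperature to gauge cytotoxicity.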

Assay [3] is described as follows: qHTS assay for small molecules that induce genotoxicity in human embryonic kidney cells expressing luciferase-tagged ATAD5 - cell viability (AID 651634; calls by dose curve; further: nearly all actives have a fitted effect of over 25% in size). Summed up:
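HEK293T ATAD5-luc cells, 2,000/well; compound 15.5 hr, 37C/5% CO2; CellTiter-Fluor 30 min, 37C; fluorescence read.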

Assay [4] in a line: qHTS assay for small molecule disruptors of the mitochondrial membrane potential (AID 720635). Further: potency means the concentration at half of the fitted maximal effect. In a few lines: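 HepG2 cells (2,000/well) attached overnight at 37C, then took compound for 1 hr at 37C, 5% CO2. Mito-MPS dye was added for 30 min; fluorescence was read at 490/535 nm (monomers) and 540/590 nm (aggregates).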
Assay [5] in a line: qHTS assay to test for compound auto fluorescence at 535 nm (green) in HepG2 cells (AID 720675).
Assay [6] in a line: qHTS assay to test for compound auto fluorescence at 460 nm (blue) in HEK293 cells (AID 720678). Summed up: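 HEK293 cells (2,000/well, medium with 10% dialyzed FBS) attached 4-5 hr, then exposed to compound overnight at 37C, 5% CO2. Blue fluorescence read at 405/460 nm, with triamterene as reference fluorophore.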
A short description of assay [7]: qHTS assay to test for compound auto fluorescence at 535 nm (green) in HEK293 cells (AID 720680).
Assay [8] can be described thus: qHTS assay to test for compound auto fluorescence at 460 nm (blue) in HEK293 cell free culture (AID 720681). Summed up:
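Test compounds were pinned into cell-free culture medium (DMEM with 10% FBS) and fluorescence was read directly at Ex/Em 405/460 nm. Signals were expressed as fluorescence equivalents of triamterene, with DMSO vehicle as control.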

The nature of assay [9]: qHTS assay to test for compound auto fluorescence at 535 nm (green) in HEK293 cell free culture (AID 720682). Summed up:
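Read-out: 485/535 nm fluorescence intensity, calibrated against fluorescein. Medium only (DMEM + 10% FBS, no cells); test compound or DMSO vehicle added by pintool before plate reading.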

The nature of assay [10]: qHTS assay to test for compound auto fluorescence at 590 nm (red) in HEK293 cell free culture (AID 720683). Summed up:
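Tox21 10K library compounds were pinned into cell-free DMEM with 10% FBS and fluorescence was read at excitation 540 nm. Activity is expressed as Rose Bengal sodium equivalency.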

Assay [11] in a line: qHTS assay to test for compound auto fluorescence at 590 nm (red) in HepG2 cell free culture (AID 720684). Summed up:
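Ex 540 / Em 590 nm read of compound in cell-free MEM (10% FBS). Rose Bengal sodium reference.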

Assay [12] is described as follows: qHTS assay to test for compound auto fluorescence at 460 nm (blue) in HepG2 cell free culture (AID 720685). In a few lines: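 Cell-free plates of MEM plus 10% FBS received 23 nL compound or DMSO vehicle; blue-channel (405/460 nm) intensity scored against triamterene as reference fluorophore.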
Assay [13] in a line: qHTS assay to test for compound auto fluorescence at 535 nm (green) in HepG2 cell free culture (AID 720686).
The nature of assay [14]: qHTS assay to test for compound auto fluorescence at 460 nm (blue) in HepG2 cells (AID 720687). Summed up:
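Cells (2,000/well in MEM with 10% FBS) attached overnight at 37 C, then were exposed to compound or DMSO for 1 hr at 37 C, 5% CO2. Fluorescence read at Ex/Em 405/460 nm, expressed as triamterene-equivalent signal.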

Assay [15] in a line: qHTS assay to test for compound auto fluorescence at 590 nm (red) in HEK293 cells (AID 720679). Summed up: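 HEK293 cells (2,000/well, 10% dialyzed FBS) attached 4-5 hr, then dosed with compound or DMSO and incubated overnight at 37C, 5% CO2. Red fluorescence read at 540/590 nm, Rose Bengal sodium as reference fluorophore.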
Assay [16] in a line: qHTS assay for small molecule disruptors of the mitochondrial membrane potential - cell viability (AID 720634; calls by dose curve;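 further: human HepG2 liver cancer cells; nearly all actives have a fitted effect of over 20% in size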). Summed up:
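Luminescence from CellTiter-Glo (ATP content) gave viability in HepG2 cells, read in the same wells as the MMP dye assay after 1 hr compound exposure at 37 C.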

The nature of assay [17]: qHTS assay to test for compound auto fluorescence at 590 nm (red) in HepG2 cells (AID 720674). In a few lines:
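Intrinsic compound fluorescence in the red window (Ex/Em 540/590 nm) is measured in attached HepG2 cells exposed for 1 hr, DMSO vehicle as baseline, benchmarked to Rose Bengal sodium.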

The target in assay [18] is Glucocorticoid receptor (Homo sapiens) (UniProt P04150). In words: qHTS assay to identify small molecule agonists of the glucocorticoid receptor (GR) signaling pathway (AID 720691; active means well fitted activation curve with a large enough effect in the signal ratio in the repeat runs, not every such curve was filed as active; the % refers to the signal ratio). The conditions noted are these: GR-bla HeLa, beta-lactamase reporter ratio, 18 h; activation: at 62.4 µM (top of the series). Summed up:
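HeLa GR-bla reporter line; cells pre-incubated 4 h, compound in DMSO 18 h at 37 C; LiveBLAzer B/G FRET substrate 2 h RT; fluorescence intensity read-out.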

For assay [19] the target is unchanged. The assay can be described thus: qHTS assay to identify small molecule antagonists of the glucocorticoid receptor (GR) signaling pathway (AID 720692; active means well fitted inhibition curve with a large enough effect in the signal ratio in the repeat runs, not every such curve was filed as active; the % refers to the signal ratio). Summed up: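 Read-out: beta-lactamase FRET substrate fluorescence, 2 h at room temperature, in HeLa cells stably carrying a GRE-driven bla reporter. Compounds were co-incubated with 5 nM dexamethasone agonist (final) for 18 h at 37 C.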

Glucocorticoid receptor (Homo sapiens), sequence (P04150 whole entry, looked up): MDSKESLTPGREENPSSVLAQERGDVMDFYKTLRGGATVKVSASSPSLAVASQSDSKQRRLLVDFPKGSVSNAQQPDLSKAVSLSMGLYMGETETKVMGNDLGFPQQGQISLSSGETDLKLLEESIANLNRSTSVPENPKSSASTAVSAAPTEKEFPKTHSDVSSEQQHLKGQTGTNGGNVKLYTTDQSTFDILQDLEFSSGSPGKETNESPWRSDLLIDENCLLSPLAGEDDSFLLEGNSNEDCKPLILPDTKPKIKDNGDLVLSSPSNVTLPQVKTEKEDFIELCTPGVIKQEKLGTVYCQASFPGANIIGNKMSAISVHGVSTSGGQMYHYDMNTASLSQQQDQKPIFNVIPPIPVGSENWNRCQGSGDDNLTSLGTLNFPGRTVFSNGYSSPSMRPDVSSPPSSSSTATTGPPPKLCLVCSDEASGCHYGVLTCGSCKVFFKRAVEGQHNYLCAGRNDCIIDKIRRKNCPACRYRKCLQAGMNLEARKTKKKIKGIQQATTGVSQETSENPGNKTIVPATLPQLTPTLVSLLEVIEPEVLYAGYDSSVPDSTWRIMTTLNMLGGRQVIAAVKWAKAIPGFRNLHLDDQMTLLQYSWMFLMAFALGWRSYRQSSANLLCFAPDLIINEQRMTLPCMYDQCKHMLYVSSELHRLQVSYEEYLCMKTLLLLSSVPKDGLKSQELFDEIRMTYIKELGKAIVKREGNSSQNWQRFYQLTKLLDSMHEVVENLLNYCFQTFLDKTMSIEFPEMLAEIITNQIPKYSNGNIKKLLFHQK

As to `CC(C)[C@@H](Nc1ccc(C(F)(F)F)cc1Cl)C(=O)OC(C#N)c1cccc(Oc2ccccc2)c1` (some centres undefined), the Potency entry in [1], in [2], in [3], in assay [5], in [6] and in assay [8] was “inactive” each time. Further, the Potency result in assay [12], in assay [13] and in assay [14] was “inactive” each time. Further, in assay [4], the Potency is 26.3 µM (active). The call in assay [7], in assay [9], in assay [10] and in assay [11] was inactive.
As to `O=S1OCC2C(CO1)C1(Cl)C(Cl)=C(Cl)C2(Cl)C1(Cl)Cl` (centres undefined), the Potency result in [1], in assay [3], in assay [5], in assay [6], in assay [8] and in [12] was “inactive” throughout. In addition, the Potency result in [13] and in [14] was “inactive” throughout. In assay [2], the Potency is 68.7 µM (active) and 54.4 µM (active). In addition, the molecule was classed as inactive in [15], in assay [7], in assay [9], in assay [10] and in assay [11].
Turning to `O=c1c2ccccc2c(=O)c2c1cc(Cl)c1[nH]c3c([nH]c12)c(Cl)cc1c(=O)c2ccccc2c(=O)c13`, the Potency result in assay [1], in assay [2], in assay [3], in [16], in assay [5] and in assay [8] was “inactive” each time. The Potency entry in [12], in assay [13], in [14], in assay [18] and in [19] was “inactive” in each case. Besides, the result in assay [17], in assay [15], in assay [7], in [9], in assay [10] and in assay [11] was inactive.
As to `CCCCC(CC)COC(=O)c1ccccc1C(=O)OCC(CC)CCCC` (centres undefined), the Potency result in assay [1], in [2], in assay [3], in [16], in assay [5] and in assay [6] was “inactive” throughout. Moreover, the Potency entry in assay [8], in [12], in assay [13] and in assay [14] was “inactive” in each case. In addition, the molecule was called inactive in assay [7], in [9], in assay [10] and in assay [11].
Consider `CN1C(=O)[C@@H](NC(=O)c2cc3ccccc3[nH]2)N=C(c2ccccc2)c2ccccc21`, for which the Potency in assay [1] was 11.9 µM (active); in assay [4], 10.6 µM (active). In addition, the Potency result in assay [2], in assay [3], in assay [5], in [6], in assay [8] and in assay [12] was “inactive” throughout. The Potency entry in assay [13] and in assay [14] was “inactive” each time. The result in assay [17], in [15], in assay [7], in assay [9] and in assay [11] was inactive.
Turning to `CC(C)C(Nc1ccc(C(F)(F)F)cc1Cl)C(=O)OC(C#N)c1cccc(Oc2ccccc2)c1` (centres undefined), the Potency entry in [1], in assay [2], in assay [3], in assay [5], in [6] and in assay [8] was “inactive” each time. The Potency result in assay [12], in assay [13] and in [14] was “inactive” throughout. In addition, in [4], the Potency is 49 µM (active). The result in [17], in assay [15], in [7], in assay [9], in assay [10] and in assay [11] was inactive.
Regarding `CNC(=O)CSP(=O)(OC)OC`, the Potency result in assay [1], in assay [2], in assay [3], in [4], in assay [5] and in assay [6] was “inactive” throughout. Moreover, the Potency entry in [8], in [12], in assay [13], in [14], in assay [18] and in assay [19] was “inactive” in each case. Also, the result in assay [17], in assay [15], in assay [7], in [9], in [10] and in [11] was inactive.
Consider `CCCN`, for which the Potency result in [1], in assay [2], in assay [3], in assay [4], in assay [5] and in assay [6] was “inactive” each time. Moreover, the Potency result in assay [8], in [12], in [13] and in assay [14] was “inactive” each time. Also, the call in [17], in assay [15], in assay [7], in assay [9], in assay [10] and in assay [11] was inactive.
In the case of `ClSC(Cl)(Cl)Cl`, the Potency result in [1], in assay [2], in [3], in [4], in assay [5] and in assay [8] was “inactive” throughout. For the same molecule, the Potency entry in [12], in [13] and in assay [14] was “inactive” each time. The call in assay [17], in [15], in assay [7], in [9], in assay [10] and in assay [11] was inactive.
For `CCC(C)Nc1c([N+](=O)[O-])cc(C(C)(C)C)cc1[N+](=O)[O-]` (centres undefined), the Potency entry in assay [1], in assay [2], in assay [3], in [5], in assay [6] and in assay [8] was “inactive” in each case. For the same molecule, the Potency entry in [12], in assay [13], in assay [14], in assay [18] and in assay [19] was “inactive” throughout. The outcome in [17], in [15], in [7], in assay [9], in [10] and in [11] was inactive.
`Oc1cc(Cl)cc(Cl)c1`: the Potency entry in [1], in assay [2], in assay [3], in assay [5], in [8] and in assay [12] was “inactive” throughout. Besides, the Potency entry in [13], in [14], in assay [18] and in assay [19] was “inactive” each time. The Potency in assay [4] is 9.79 µM (active). Moreover, the molecule was called inactive in assay [17], in assay [15], in assay [7] and in assay [11].
Consider `COP(=S)(OC)Oc1ccc([N+](=O)[O-])c(C)c1`, for which the Potency result in assay [1], in assay [2], in assay [3], in assay [5], in assay [6] and in assay [8] was “inactive” each time. Further, the Potency entry in assay [12], in [13], in [14] and in [18] was “inactive” throughout. Moreover, the Potency in assay [4] was 68.6 µM (active). The molecule was called inactive in assay [17], in [15], in [7], in [10] and in assay [11].
On to `COC(=O)C(C)N(C(=O)c1ccco1)c1c(C)cccc1C` (centres undefined), for which the Potency entry in assay [1], in assay [2], in assay [3], in assay [4], in [5] and in assay [6] was “inactive” throughout. Also, the Potency result in assay [8], in assay [12], in assay [13], in assay [14], in assay [18] and in assay [19] was “inactive” each time. Moreover, the molecule was classed as inactive in assay [17], in assay [15], in [7], in [10] and in assay [11].

The record behind these values is PubChem BioAssay (Tox21).
